Source: PubChem (National Center for Advancing Translational Sciences (NCATS))
IMPase Li cell: IMPase inhibition in cells with lithium potentiation; 0.35% of 210,000 active; CHO-M1 cells, IP1 TR-FRET (IP-One), carbachol + lithium; AID 1457; Potency, µM (series often up to 59.4 µM), for the others: at the top dose activity, negative = IMPase inhibition, hits mostly inhibitors; active = well fitted inhibition curve with a large enough effect; inconclusive = small, poorly fitted or top-dose-only effect; inactive = no such curve, though single readings can be large or run the other way;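 also: IP1 builds up when IMPase is blocked and the TR-FRET signal falls; potency is read from the fitted curve at half-maximal effect; plate controls were basal vehicle for no effect and high inhibitor control for full effect; nearly all actives have a fitted effect of over 50% in size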
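IP1 accumulation measured by competitive TR-FRET in lysed CHO-M1 cells after 30 min compound exposure at 37C, with a small lithium addition to potentiate weak responses. Hill-equation AC50 from ratio and donor-channel data.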
HPGD block: HPGD (human) dehydrogenase inhibition; Potency, µM, without a hit: top-dose activity change, negative = inhibition, hits mostly inhibitors; P15428; AID 894; 4.3% of 150,000 active; purified HPGD, NADH fluorescence kinetic, PGE2 substrate; also: potency is read from the fitted curve at half-maximal effect
Target sequence (P15428 whole entry, looked up): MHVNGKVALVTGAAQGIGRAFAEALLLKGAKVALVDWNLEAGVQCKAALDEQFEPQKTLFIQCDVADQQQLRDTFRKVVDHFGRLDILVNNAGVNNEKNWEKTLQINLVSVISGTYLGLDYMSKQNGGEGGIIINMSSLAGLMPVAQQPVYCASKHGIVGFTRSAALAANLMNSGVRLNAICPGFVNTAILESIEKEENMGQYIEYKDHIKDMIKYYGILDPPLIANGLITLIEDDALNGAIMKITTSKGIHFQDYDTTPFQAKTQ
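20 nM HPGD preincubated 15 min at room temperature with compound in 50 mM Tris-HCl pH 8, 0.01% Tween 20. Started with 1 mM NAD+ and 30 uM prostaglandin E2; NADH fluorescence (360/450 nm) read 5 times over 30-s intervals, last minus first.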
IMPase inh: IMPase inhibition in cells. P97697. CHO-M1 cells, IP1 accumulation, HTRF TR-FRET ratio. inhibition (IP1 accumulation), % at 46.1 µM. 120,000 tested, under 10 active; active = well fitted curve in the direction sought with a large enough effect in the signal ratio, not every such curve was filed as active; inconclusive = small, poorly fitted or top-dose-only effect, or a change in a side signal; inactive = no such curve, though single readings can be large or run the other way; the % refers to the signal ratio;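 also: cells stimulated with carbachol in lithium chloride buffer; plate controls were DMSO basal wells for no effect and reference inhibitor wells for full effect; higher means more IMPase inhibition seen as more IP1 and lower FRET ratio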
Target sequence (P97697 whole entry, looked up): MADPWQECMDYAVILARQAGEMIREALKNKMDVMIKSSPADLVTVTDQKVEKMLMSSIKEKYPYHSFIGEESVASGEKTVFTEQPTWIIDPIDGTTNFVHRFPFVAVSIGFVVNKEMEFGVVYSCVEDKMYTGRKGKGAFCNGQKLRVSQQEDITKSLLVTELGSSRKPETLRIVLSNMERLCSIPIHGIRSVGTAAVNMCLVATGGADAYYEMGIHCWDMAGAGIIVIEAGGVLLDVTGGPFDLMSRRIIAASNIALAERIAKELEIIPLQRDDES
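CHO-M1 cells (CHO stably expressing M1 receptor), compound up to 46 uM final, stimulated with carbachol (50 uM as added) in buffer with 50mM LiCl, pH 7.4, 30 min at 37C. Cytosolic IP1 read by TR-FRET; AC50 from Hill fits.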
PNC assembly inh: perinucleolar compartment assembly inhibition; PC3M PTB-GFP, PNC prevalence imaging, 16 h; active compounds read low; activity change (PNC), negative = inhibition, % at 10 µM; 3.1% of 140,000 active; AID 2417;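 active = readout at or below -70, meaning at least 70% loss of cells showing the perinucleolar compartment, a nuclear body marking cancer cells; inconclusive = readout between -30 and a set limit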;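 also: plate controls were DMSO wells for no effect and camptothecin positive control wells for full effect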
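Compounds are pinned in duplicate onto adhered PC3M cells stably expressing GFP-tagged PTB and incubated 16 h at 37 C. Cells are then fixed, nuclei stained with Hoechst, and PNC-positive cells counted.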
ALDH1A1 block: ALDH1A1 (human) enzyme inhibition; P00352; Purified ALDH1A1, NADH fluorescence, propionaldehyde substrate; Potency, µM (titrated, usually from 75.3 µM), inactives show at the top dose activity, negative = inhibition, actives largely listed as inhibitors; 7.3% of 220,000 active;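 also: potency is read from the fitted curve at half-maximal effect; plate controls were no enzyme wells and a reference inhibitor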
Starred values were filed as active, the others as inactive; ? = inconclusive; nt = no result shown; ! = not active in a repeat; [ ] = dose if it differs, or a comment. Rows were chosen to be rich in hits. Some 11% of all compounds tested hit in one or more screens of this group. Unless noted, calls follow the shape of the dose curve; as a rule, active = well fitted inhibition curve with a large enough effect (not every such curve was filed as active); inconclusive = small, poorly fitted or top-dose-only effect, or another doubt; inactive = no such curve, though single readings can be large or run the other way. Unless noted, % is scaled to controls: 0 for no effect and ±100 for the full control effect.

SMILES | IMPase Li cell | HPGD block | IMPase inh | PNC assembly inh | ALDH1A1 block
COc1ccc(-n2c(Cc3cccn3C)nnc2SCC(=O)Nc2nccs2)cc1 | 5% | 0% | -4 | -114* | ?
CC(=O)c1cn(-c2ccc(Cl)cc2)c(=O)n(Cc2ccc(F)cc2)c1=O | 8% | nt | nt | nt | 8%
CCOC(=O)c1sc(NCC2CCCO2)nc1C (centres undefined) | 32%[38.3 µM] | 13µM* | 4 | -8 | -4%
Cc1ccc(OCC(=O)N2CCC(N3CCCCCC3)CC2)cc1 | 1% | -9% | -1 | 26 | -6%
COc1ccc(N2CCN(C(=O)c3cccc(Br)c3)CC2)c([N+](=O)[O-])c1 | 17% | nt | nt | nt | ?
Cc1ccccc1C(=O)NNC(=S)Nc1cccc(C(F)(F)F)c1 | -5% | -24% | nt | -112* | 18µM*
O=c1[nH]c2ccc(Br)cc2c(-c2ccccc2)c1N1CCOCC1 | 37%[38.3 µM] | -13% | 4 | 1 | ?
Cc1ccc(O)c(CNc2cccc3cccnc23)c1 | 5% | nt | nt | nt | -6%
Cc1nnc(NC(=O)C2c3ccccc3Oc3ccccc32)s1 | 17% | 22µM* | 7 | 205 | -14%
O=C(NC(=S)NNC(=O)c1cnccn1)c1ccc(F)cc1 | -2% | nt | nt | nt | 28µM*
CN(C)c1ccc(-c2cncnc2NCc2cccnc2)cc1 | 12% | nt | nt | nt | 10%
CN(C)c1ccc(/C=N/NC(=O)C2COc3ccccc3O2)o1 (centres undefined) | 3% | -11% | nt | 13 | 22µM*
O=S(=O)(c1ccccc1)c1ncc(C(F)(F)F)cc1Cl | -7% | nt | nt | nt | 10µM*
CC(=O)c1c(C)[nH]c(C2=NNC(=NCc3ccccc3)SC2)c1C | -20% | nt | nt | nt | 28µM*
CCOc1ccc(/C=C(\C#N)C(=O)NCC2CCCO2)cc1OCC (centres undefined) | -4% | -24% | nt | 26 | 28µM*
Cc1snc2sc(C(=O)c3ccc(Br)cc3)c(N)c12 | 22%[38.3 µM] | -11% | -3 | 16 | 6%
C/C(=C\C[Si](C)(C)C)CC[C@H](O)C1=CCCCC1=O | -5% | -9% | nt | nt | 6%
Cc1ccc(O)c(-c2cc(C(F)(F)F)[nH]n2)c1 | -5%[38.3 µM] | 14µM* | 1 | 10 | 8%
COc1cccc(C2NC(C(=O)O)CCC2C)c1 (centres undefined) | nt | nt | nt | nt | 10%[13.5 µM]
CC(=O)N1CCC2(CC1)CCN(c1ncccn1)CC2 | -4% | -24% | nt | nt | -9%
COc1ccc(C(C)=O)cc1COC(=O)c1ccc(N)c([N+](=O)[O-])c1 | 11% | nt | nt | nt | 10µM*
COc1ccc(/C=N/NC(=O)c2ccc3nc[nH]c3c2)cc1 | nt | nt | nt | nt | 5%
CCCCNC(=O)CSc1nc2ccccc2n1S(=O)(=O)c1ccc(Cl)cc1 | 6% | 2µM* | -2 | -119* | 14%
Cc1cc(SCC(=O)OCC(=O)N2CCN(C(=O)c3ccco3)CC2)c(C)cc1Br | 6%[38.3 µM] | -13% | -1 | -17 | 32µM*
O=c1c2c3c(sc2nc2n1CCC2)CCC3 | 2%[38.3 µM] | -12% | 1 | ? | -4%
SMILES | IMPase Li cell | HPGD block | IMPase inh | PNC assembly inh | ALDH1A1 block
COC(=O)c1ccc(CNC(=O)c2cc3ccccc3oc2=O)cc1 | -5% | nt | nt | nt | -6%
COc1cccc(C(=O)/C=C/c2ccc(N3CCCCC3)c([N+](=O)[O-])c2)c1 | 2% | -6% | nt | 30 | 14µM*
Cc1ccc(-c2cc(NC(=O)CCl)n(-c3ccccc3)n2)cc1 | 12%[38.3 µM] | -10% | -2 | ? | 0.5µM*
CCOC(=O)C1CCCN(C2CC(=O)N(c3ccc(N4C(=O)CC(N5CCCC(C(=O)OCC)C5)C4=O)cc3)C2=O)C1 (centres undefined) | 7% | nt | nt | nt | 3.2µM*
Cc1nc(NS(=O)(=O)c2cccs2)c2c3c(sc2n1)CCC3 | -3%[38.3 µM] | -17% | -9 | -19 | ?
CCc1cc(C(=O)NNC(=O)CCl)sc1C | -1% | nt | nt | nt | ?
NC(=O)c1c(NC(=O)C2CCCO2)sc2c1CCC2 (centres undefined) | 0%[38.3 µM] | -8% | ? | 1 | 22µM*
COc1ccc(NC(=O)Nc2cc(C)ccc2OC)cc1 | -1%[38.3 µM] | -16% | 5 | -82* | -15%
Cc1ccc(C(=O)NC(C)c2ccccc2)o1 (centres undefined) | 4% | 22µM* | 8 | 7 | ?
CCCOC(=O)c1ccc(O)cc1 | -7% | -5% | nt | nt | 10µM*!
COc1ccc(C(=O)NC(=S)Nc2ccccc2N2CCOCC2)cc1Br | 11% | -17% | nt | -10 | ?
O=S(=O)(c1ccc(Cl)cc1)N1CCSC1c1ccco1 (centres undefined) | 3%[38.3 µM] | -4% | 8 | -27 | ?
O=C(NNc1ncc(C(F)(F)F)cc1Cl)c1c(Cl)cccc1Cl | -22%[38.3 µM] | -4% | 2 | -13 | 3%
Cc1cc(C)n(-c2ccc(C(=O)OCC(=O)Nc3ccc([N+](=O)[O-])cc3)cc2)n1 | 6% | -10% | nt | ? | -10%
N#CCCn1cnc2c1NC=NC2Cl (centres undefined) | -3% | -5% | nt | nt | -4%
COc1ccccc1NC(=O)CSCc1nc2ccccc2[nH]1 | 2% | -1% | -16 | 14 | 5%
N/C(=N\OC(=O)CCCCCN1C(=O)c2ccccc2C1=O)c1ccccc1 | 17% | 13µM* | 3 | ? | ?
Cc1cccc(N(CC(=O)N2CCCC2)S(=O)(=O)c2ccccc2)c1C | -5%[38.3 µM] | -13% | ? | 17 | -2%
COC(=O)C1(Cc2ccccc2)C2c3cc(C(=O)N4CCCC4)n(Cc4ccc(OC(F)(F)F)cc4)c3CC2CN1C(=O)c1ccccc1 (centres undefined) | 11% | -19% | nt | nt | 1%
COc1ccc2c(c1)c(CC(=O)NCc1ccc3c(c1)OCO3)c(C)n2C(=O)c1ccc(Cl)cc1 | 4% | -27% | nt | nt | 0%
Cc1ccnc(SCC(=O)c2cccc([N+](=O)[O-])c2)n1 | 1% | -19% | 5 | -29 | 32µM*
NS(=O)(=O)c1ccc(CCNC(=O)c2ccc(C#CC3(O)CCCCC3)cc2)cc1 | 15% | nt | nt | nt | -11%
N#Cc1c(N)n[nH]c1-c1cc2c([nH]1)CCCC2 | -5% | -20% | 9 | -100* | 1%
Cc1cc2c(C)nc(Cc3ccccc3)nc2o1 | 20%[38.3 µM] | -30% | 0 | 11 | 8.9µM*
COc1ccccc1OC(=O)c1cc(Cl)nc2ccccc12 | 12% | -20% | 3 | 24 | ?
CC12CCC(c3nnc(SCc4ccc(Cl)cc4)nc31)C2(C)C (centres undefined) | 14% | -20% | -6 | 1 | -5%
CCOC(=O)N1CCN(c2c(NCCN3CCN(Cc4ccccc4)CC3)c(=O)c2=O)CC1 | 3%[38.3 µM] | -29% | 2 | 5 | ?
Cc1ccc(C)c2c3c([nH]c12)-c1nonc1CC3 | 5%[38.3 µM] | -22% | -1 | 11 | 22µM*
COC(=O)c1ccccc1NC(=O)CN1C(=O)c2ccccc2S1(=O)=O | 14%[38.3 µM] | -5% | 2 | ? | 25µM*
